# SARS PLP yeast = blocks SARS-CoV papain-like protease in a yeast assay; actives 0.19% (n = 330,000); S. cerevisiae expressing SARS-CoV PLpro, growth rescue; Potency, µM (top dose mostly 32.9 µM), without a hit: at the highest dose activity, positive = growth rescue, most hits filed as activators; calls by dose curve; note: potency is the fitted concentration of half-maximal effect; 0% is about no effect; nearly all actives have a fitted effect of over 55% in size
# Tb PYK inh = T. brucei pyruvate kinase inhibition; TbPYK enzyme, Kinase-Glo Plus ATP luminescence, 45 min; actives 0.12% (n = 410,000); Q57TT1; Potency, µM (titrated, usually from 76.8 µM), without a hit: at the top dose activity, negative = inhibition, most hits filed as inhibitors; AID 624173; note: potency is the fitted concentration of half-maximal effect; % is set by controls: 0 for no effect and ±100 for the full control effect; nearly all actives have a fitted effect of over 50% in size
#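 Glycolytic pyruvate kinase of T. brucei was incubated with substrate, test compound and 130 uM ADP for 45 minutes at room temperature. Luminescent Kinase-Glo Plus signal was measured after 10 minutes.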
# NS1 inh = influenza NS1 inhibition. actives 0.4% (n = 270,000). Potency, µM (titrated, usually from 46.1 µM), inactives show at the highest dose activity, positive = more growth; calls by dose curve; note: potency is the fitted concentration of half-maximal effect; actives are rising curves; nearly all actives have a fitted effect of over 50% in size
#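 Read-out: OD600 growth recovery of NS1-expressing budding yeast. Cells grown overnight at 30C in -URA glucose medium, washed, resuspended and diluted 1:100 in 2% galactose assay medium, pH 6.0. Same strain lacking NS1 served as positive control.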
# Shiga inhibitor = inhibitors of Shiga toxin in Vero cells; inhibition, % at 38.7 µM; AID 2315; Vero cells, Shiga toxin protein synthesis inhibition reporter; actives 9.2% (n = 290,000); in the data active = inhibition mostly above about 28%, no sharp cut-off; inactive = mostly below about 43%; note: 0% is about no effect
# CHX counter = counter-screen for Shiga toxin inhibitors: cycloheximide protein synthesis inhibition; cell reporter, cycloheximide protein synthesis inhibition counterscreen; max response, %; actives 12% (n = 300,000); AID 2314; in the data active = max response mostly above about 13%, no sharp cut-off; inactive = mostly below about 14%; note: read at 38.3 µM for the half of the compounds with a filed dose; 0% is about no effect
# LmPK inh = LmPK (Leishmania mexicana) enzyme inhibition. Q27686. purified LmPK, Kinase-Glo ATP luminescence, 1 h. Potency, µM (doses to about 57.5 µM), for the others: at the highest dose activity change, negative = inhibition, hits mostly inhibitors. actives 0.37% (n = 290,000). AID 1721; note: potency is the fitted concentration of half-maximal effect; % is set by controls: 0 for no effect and ±100 for the full control effect
# Target sequence (Q27686 whole entry, looked up): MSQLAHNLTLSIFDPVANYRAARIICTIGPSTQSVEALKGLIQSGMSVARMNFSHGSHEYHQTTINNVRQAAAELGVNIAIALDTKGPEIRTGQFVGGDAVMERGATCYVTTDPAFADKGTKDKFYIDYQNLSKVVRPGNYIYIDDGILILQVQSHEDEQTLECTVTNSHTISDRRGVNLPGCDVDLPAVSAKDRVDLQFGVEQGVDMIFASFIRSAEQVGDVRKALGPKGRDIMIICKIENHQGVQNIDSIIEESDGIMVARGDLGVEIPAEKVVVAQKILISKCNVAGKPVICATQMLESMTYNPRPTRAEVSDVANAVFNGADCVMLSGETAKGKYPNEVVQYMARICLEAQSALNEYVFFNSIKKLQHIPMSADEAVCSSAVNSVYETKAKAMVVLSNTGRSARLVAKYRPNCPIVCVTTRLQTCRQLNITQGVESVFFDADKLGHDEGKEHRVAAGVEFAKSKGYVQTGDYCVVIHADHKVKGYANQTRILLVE
#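 In 50 mM imidazole pH 7.2 with 7 mM MgCl2, LmPK (0.1 nM) turned over PEP (0.5 mM) and ADP (0.1 mM) for 1 h at room temperature. Luciferase read-out of ATP.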
# * hit, by the source's call; ? = inconclusive; / = no result given; [ ] = remark or other dose. Many of the other results were omitted from the sample, so hits are more common in it than they were. Unless noted, calls come from the whole dose curve; as a rule, active = well fitted curve in the direction sought with a large enough effect; inconclusive = small, poorly fitted or top-dose-only effect, or another doubt; inactive = no such curve, though single readings can be large; an effect the other way counts as inactive or inconclusive.
SMILES,SARS PLP yeast,Tb PYK inh,NS1 inh,Shiga inhibitor,CHX counter,LmPK inh
O=C(NCCC(=O)N1CCCC(C(F)(F)F)C1)c1ccccc1Cl (centres undefined),-2.8%,0.4%,10.8%,-20.3,0.3,-0.7%
COc1ccc(C)cc1NC(=O)Nc1ccc2c(c1)CCC2,6.8%,-10.4%,-26.7%,28.8,24.1*,-1.6%
OC[C@@H](O)C(O)[C@H](O)[C@H](O)CO (some centres undefined),/,/,/,-2.7,-8.3,/
O=C(c1ccccc1)c1coc2c1C(=O)c1ccccc1C2=O,-0.7%,-6.8%,/,94.3*,32.8*,-5.5%
CC(C)(C)NC(=O)C1c2ccccc2OCC(=O)N1CC(F)(F)F (centres undefined),/,2.2%,/,/,/,/
CC12COC3(C(=O)NCCc4ccccc4)CC1CCC32C (centres undefined),4.8%,-5.9%,-5.0%,56.0*,50.4*,0.2%
O=C(/C=C/c1ccc(-c2ccccc2[N+](=O)[O-])o1)c1ccccc1,-29.3%,-4.7%,-42.1%,96.2*,51.5*,-0.5%
COc1ccc(-c2csc(C(O)c3cccc(OC)c3)n2)cc1 (centres undefined),/,0.7%,/,/,/,/
Cc1cc(C(=O)COC(=O)c2n[nH]c3ccccc23)c(C)n1C,-1.5%,-2.5%,-25.5%,62.5*,46.7*,?
Cc1ccc(OCc2ccc(C(=O)N3CCCC3)o2)c([N+](=O)[O-])c1,-6.7%,-0.1%,-52.2%,23.6,17.7,0.3%
O=S(=O)(CCC1CCCCN1)c1ccccc1 (centres undefined),4.6%,-2.8%,8.8%,-2.8,0.8,1.6%
CCCCOc1ccc(CSCCN=C(N)N)cc1,0.1%,-13.0%,0.6%,42.1*,30.9*,-0.4%
COc1cc(C(=O)NCC(c2cccs2)N2CCOCC2)ccc1OCc1ccccc1 (centres undefined),/,-2.7%,/,/,/,/
COc1ccc(S(=O)(=O)c2cn(CC(=O)Nc3cc(C)ccc3C)c3ccccc3c2=O)cc1,/,-1.8%,/,/,/,/
CCCCOc1ccc(CNC(=O)Cc2ccc(NC(=O)N3CCCCc4ccccc43)cc2)cc1,/,5.1%,/,/,/,/
Cc1nc2ccc(NC(=O)c3ccc(Cl)c(NC(=O)c4cccs4)c3)cc2s1,-4.5%,2.9%,11.2%,51.4,20.4*,0.7%
Cc1cccc(C)c1NC(=O)CN1CCN(c2ccc(C(F)(F)F)cn2)CC1,/,-0.3%,/,/,/,/
CCSc1nnc(NC(=O)c2cccs2)s1,-2.0%,12.0%,-190.0%,100.8*,35.0*,-12.1%
COc1ccc(NC(=O)C2Cc3c(-c4cccc(NC(C)=O)c4)ccnc3O2)cc1 (centres undefined),/,4.6%,/,/,/,/
COc1ccc(CN(C)c2ccc(-c3nc(-c4ccccc4)no3)cc2[N+](=O)[O-])cc1,/,1.3%,/,/,/,/
O=C1c2ccccc2C(=O)c2c1oc(C(F)(F)F)c2C(=O)c1ccccc1,-24.7%,-8.7%,?,29.9,24.5*,-0.3%
CCc1ccc(S(=O)(=O)NCc2cccs2)cc1,0.9%,-0.9%,-16.1%,26.8,4.5,-0.6%
COc1ccc(NC(=O)c2noc3c2CCC3)cc1,-9.9%,-16.9%,2.1%,65.3*,34.8*,15.8µM*
CC(O)(c1cccnc1)c1nc(-c2ccc3ccccc3c2)cs1 (centres undefined),/,-0.4%,/,/,/,/
CC(/C=N/NC(=O)c1ccccn1)=C\c1ccco1,-2.0%,-5.0%,-7.1%,94.3*,32.7*,25.1µM*
SMILES,SARS PLP yeast,Tb PYK inh,NS1 inh,Shiga inhibitor,CHX counter,LmPK inh
O=C(c1cc(COc2ccc(F)cc2Cl)on1)N1CCSCC1,-3.0%,2.4%,-45.4%,67.2*,62.5*,-0.9%
COc1ccccc1NC(=O)c1ccc(NC(=O)c2nc3nccc(C)n3n2)cc1,4.8%,-1.2%,/,/,/,/
CCOc1ccc(NC(=O)c2csc3c2CCCC3)cc1,-6.2%,-4.0%,12.9%,32.2,35.9*,-7.6%
CCOc1ccccc1NC(=O)c1ccc2ccccc2c1,-5.9%,0.2%,-25.1%,/,22.9*,7.4%
CCCN(C(=O)c1cc(S(=O)(=O)N2CCc3ccccc32)cn1C)c1ccc(OCC)cc1,/,-0.3%,/,/,/,/
O=S(=O)(NC1CCN(S(=O)(=O)c2ccc3c(c2)OCCO3)C1)c1c(F)cccc1F (centres undefined),-18.9%,2.5%,/,16.6,1.7,/
Cc1cc(/C=C(\C#N)C(=O)N2CCOCC2)c(C)n1C1CCCC1,-0.7%,-4.4%,-2.9%,25.6,26.4*,-6.3%
O=C(NC1CCOCC1)C1CCC(=O)N(Cc2ccc(Cl)cc2)C1 (centres undefined),/,-1.9%,-4.3%,-26.5,-1.0,-9.6%
CC(=O)Oc1ccc(C(=O)Nc2cc(C)on2)cc1,0.6%,0.9%,-13.1%,87.9*,29.6*,-10.6%
O=C(N/N=C/c1ccc(F)c(F)c1)c1cc2c(s1)-c1ccccc1CC2,-1.7%,-1.8%,10.4%,-2.4,-3.6,2.2%
CCC1SC(=Nc2cccc(C)c2)NC1=O (centres undefined),0.5%,-0.8%,-2.1%,-6.9,4.4,1.5%
CC(=O)N1CCc2cc(Br)cc(S(=O)(=O)CCC(=O)N3CCN(c4ccc(F)cc4)CC3)c21,/,2.4%,/,/,/,/
CCc1nnc(NC(=O)CSc2nnc(CNC(=O)c3cc(OC)c(OC)c(OC)c3)o2)s1,-1.2%,2.3%,/,95.8*,17.1,4.7%[11.5 µM]
CCOc1cccc(/C=N/NC(=S)Nc2ccccc2[N+](=O)[O-])c1O,5.8%,-2.2%,9.4%,153.9*,38.3*,1.6%
Cc1ccc(NC(=O)CCc2c(C)nn(-c3ccc(N4CCOCC4)nn3)c2C)cc1,1.6%,-3.3%,-14.4%,6.8,22.6*,1.0%
Cc1ccc(C(=O)Nc2ccc(C(=O)N/N=C/c3ccccn3)cc2)cc1,-2.1%,4.6%,14.9%,31.1*,24.6*,0.3%
CC(=O)c1ccccc1C(=O)N1CCC(CCC(=O)NCc2ccc(F)cc2)CC1,/,2.6%,/,/,/,/
O=C(NNC(=S)Nc1ccc(Cl)cc1)c1ccccc1,1.5%,-5.8%,-1.5%,56.9*,27.1*,-6.9%
O=C(COC(=O)c1ccco1)Nc1nc2ccccc2s1,-6.8%,-0.9%,-35.5%,32.2,21.5*,0.4%
CCCC(=O)Oc1ccc(-c2nccc(C(OC)OC)n2)cc1,-0.9%,3.7%,/,51.9*,22.1,14.7%
Cc1c(C(=O)Nc2cnccn2)oc2ccccc12,4.4%,-11.9%,-15.5%,61.0*,27.7*,-1.6%
O=C(CSc1nc2ccccc2c2c1CCCC2)N1CCOCC1,-3.5%,2.2%,-43.1%,-3.8,-7.8,-5.5%
Cc1nc2cc(-c3ccccc3)[nH]n2c(=O)c1C,-7.9%,-2.6%,15.4%,63.0*,34.1*,-3.1%
COC(=O)N1C(=O)[C@](c2ccc(OC)cc2)(C(C)C)N1C(=O)OC,-4.4%,0.8%,-30.2%,14.0,10.3*,-3.9%
Cc1ccc(CNC(=S)Nc2ccc(NS(=O)(=O)c3ccc(C)cc3)cc2)cc1,-5.0%,-5.6%,16.1%,-6.1,0.4,0.8%
Cc1cccc(NCCNc2cccc(C)c2)c1,4.1%,3.9%,-40.3%,25.4,18.4*,-5.5%
O=C(CSc1nnc(-c2c[nH]c3ccccc23)o1)N1CCCCC1,-2.3%,2.6%,-15.9%,69.7*,25.8*,-0.6%
CCOc1ccc(C(=O)Nc2ccc3c(c2)OCCO3)cc1OC,-14.7%,4.9%,-12.9%,62.9*,19.7*,-21.8%

# High-throughput results (PubChem)
